The structures appear in SMILES notation. Measured potencies and affinities stand elsewhere. Records with an inconclusive call do not appear. The source made the active and inactive calls.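 The calls were made as follows: active = lowers substrate conversion with a fitted half-maximal potency at most ten times the top dose, in every run; inconclusive = runs disagree, or flat weak or poorly fitted curves; inactive = every run inactive, flat, weak or opposite direction.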

The experiment addresses cAMP-dependent protein kinase catalytic subunit alpha (Homo sapiens) (UniProt P17612). Kind of experiment: PKA catalytic subunit inhibitors, dose response, biochemical, Caliper mobility shift, dry powder samples (AID 504583). As to conditions: recombinant PKA, Caliper peptide phosphorylation % conversion; series mostly up to 10 µM.
`COc1cc(N2CCC(N3CCN(C)CC3)CC2)ccc1Nc1ncc2c(n1)N1CCC[C@H]1CC(=O)N2C`: the result was inactive. In the case of `COc1cc(N2CCN(C)CC2)ccc1Nc1ncc2c(n1)N(C)c1sccc1C(=O)N2C` it was “inactive”; in that of `CCOc1ccccc1C(=O)Nc1cc(Cl)ccc1O`, “inactive”. Next, `Oc1ccc(Nc2nc(-c3ccccc3O)nc3ccccc23)cc1`: “inactive”. With `COc1cc(N2CCC(N3CCN(C)CC3)CC2)ccc1Nc1ncc2c(n1)N(C1CCCC1)C(C)CC(=O)N2C` (centres undefined), the result was inactive. In the case of `O=C1NCCCc2c1oc1ccc(O)cc21` it was “inactive”. Next, `CC(=O)N(C)c1ccc(N=Cc2c(O)ccc3ccccc23)cc1`: “inactive”; `Cc1ncc(/C=C2\C(=O)Nc3ccccc32)[nH]1`: “inactive”; `CC(Oc1ccc2c(c1)c1ccnc3c4ccccc4c(=O)n2c13)C(=O)NCCN1CCOCC1` (centres undefined): “inactive”. In the case of `O=C(Nc1ccccc1-c1nc2ccccc2[nH]c1=O)c1cccs1` it was “inactive”. For the compound `COc1cc(N2CCN(C)CC2)ccc1Nc1ncc2c(n1)N(C1CCCC1)C(C)CC(=O)N2C` (centres undefined), the outcome was inactive. In the case of `CC(C)n1cnc2c(Nc3cccc(Cl)c3)nc(NCCO)nc21` it was “inactive”; in that of `O=C(Nc1ccccc1-c1ccccc1)c1ccc(Br)o1`, “inactive”; in that of `CN1CCN(c2ccc(Nc3ncc4c(n3)N(C)c3ccccc3C(=O)N4C)cc2)CC1`, “inactive”. Consider `COc1cc(/C=C2\SC(N)=NC2=O)ccc1O`, for which the outcome was inactive. In the case of `COc1cc(/C=C2\SC(=Nc3ccccc3OC)NC2=O)ccc1O` it was “inactive”. In the case of `O=C1NC(=NCc2ccccc2)S/C1=C/c1ccc(O)cc1` it was “inactive”. In the case of `CCCn1c(NC(=O)c2cccc(S(=O)(=O)N3CCCC3)c2)nc2ccccc21` it was “inactive”; in that of `COc1cc(N2CCC(O)CC2)ccc1Nc1ncc2c(n1)N1CCc3cccc(c31)C(=O)N2C`, “inactive”; in that of `COc1cc(N2CCN(C)CC2)ccc1Nc1ncc2c(n1)N(C)c1ccccc1C(=O)N2C`, “inactive”. In the case of `COc1cc(/C=N/n2c(-c3ccccc3)n[nH]c2=S)ccc1O`, the outcome was inactive. Take `COc1cc(C(=O)NC2CCN(C)CC2)ccc1Nc1ncc2c(n1)N(C1CCC(O)CC1)CCC(=O)N2C` (centres undefined): the result was inactive. In the case of `COc1cc(N2CCN(C)CC2)ccc1Nc1ncc2c(n1)N1CCC[C@H]1CC(=O)N2C`, the outcome was inactive. Next, `COc1cc(C(=O)N2CCC(N3CCN(C)CC3)CC2)ccc1Nc1ncc2c(n1)N(C)c1ccccc1C(=O)N2C`: “inactive”.

(Values after PubChem BioAssay AID504583 (Broad Institute, 2011).)
